# Measurements: PubChem BioAssay AID504339 (National Center for Advancing Translational Sciences (NCATS), 2011)
# Several values for one entry are separate records, joined by “and”; a condition that tells them apart may be missing. Equal entries are not always repeated. Screen size: about 390,000 compounds; about 17,000 (4.4%) were called active. Entries that show only a call come without a potency. Another 8% or so got no clear call; they are omitted. The call rests on the fitted dose curve; in most records, active means well fitted inhibition curve with a large enough effect; inconclusive means small, poorly fitted or top-dose-only effect; inactive means no such curve, though single readings can be large or run the other way. The full list was thinned out, with actives kept by preference. More than one record can exist for a structure, and the calls need not agree.
# Target: Lysine-specific demethylase 4A (Homo sapiens) (UniProt O75164)
# Sequence (O75164 whole entry, looked up, the tested form may be a part): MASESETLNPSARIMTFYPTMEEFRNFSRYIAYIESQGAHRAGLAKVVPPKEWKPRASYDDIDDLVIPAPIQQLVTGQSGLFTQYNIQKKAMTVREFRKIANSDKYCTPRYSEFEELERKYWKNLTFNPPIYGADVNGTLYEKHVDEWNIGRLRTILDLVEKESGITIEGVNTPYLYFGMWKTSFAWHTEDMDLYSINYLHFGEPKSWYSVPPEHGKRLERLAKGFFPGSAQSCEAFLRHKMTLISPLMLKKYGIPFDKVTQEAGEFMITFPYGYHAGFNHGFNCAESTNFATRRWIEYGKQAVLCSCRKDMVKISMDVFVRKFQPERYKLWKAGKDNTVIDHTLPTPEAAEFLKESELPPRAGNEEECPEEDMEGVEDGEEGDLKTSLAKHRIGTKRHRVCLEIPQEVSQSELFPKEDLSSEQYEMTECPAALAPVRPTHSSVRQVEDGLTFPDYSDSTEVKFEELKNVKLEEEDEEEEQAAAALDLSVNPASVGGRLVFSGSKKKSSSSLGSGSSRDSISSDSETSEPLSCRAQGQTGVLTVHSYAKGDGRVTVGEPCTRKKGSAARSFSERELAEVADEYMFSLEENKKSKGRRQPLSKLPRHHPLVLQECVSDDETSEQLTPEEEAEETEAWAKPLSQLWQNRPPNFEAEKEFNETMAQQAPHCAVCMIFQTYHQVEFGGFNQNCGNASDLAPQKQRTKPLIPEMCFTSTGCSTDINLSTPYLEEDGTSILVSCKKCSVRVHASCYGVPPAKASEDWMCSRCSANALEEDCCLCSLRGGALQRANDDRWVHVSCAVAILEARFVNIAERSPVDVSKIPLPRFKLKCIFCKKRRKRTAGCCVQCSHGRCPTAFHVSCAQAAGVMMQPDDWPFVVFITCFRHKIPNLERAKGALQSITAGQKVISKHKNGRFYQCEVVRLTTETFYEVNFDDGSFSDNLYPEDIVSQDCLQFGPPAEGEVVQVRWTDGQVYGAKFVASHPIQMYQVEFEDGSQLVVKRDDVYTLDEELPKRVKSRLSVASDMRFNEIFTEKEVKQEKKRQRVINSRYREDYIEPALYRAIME
# Assay: qHTS Assay for Inhibitors of JMJD2A-Tudor Domain; further: nearly all actives have a fitted effect of over 50% in size
# Details: AlphaScreen JMJD2A-Tudor / H3K4me3 peptide binding; series mostly up to 114 µM
# Potency means the concentration at half of the fitted maximal effect.
SMILES,Potency,"activity change, negative = inhibition"
Cn1c(SCc2ccc(F)cc2)nnc1-c1ccncc1,inactive,–
Cc1c(C)n2c(SCC(=O)N3CCCC3)nnc2[nH]c1=O,inactive,–
Cc1ccc(OCCSc2nc(C)c(Cc3ccccc3)c(=O)[nH]2)cc1,inactive,–
O=C(c1ccc2c(c1)N(Cc1ccc(F)cc1)C(=O)c1ccccc1S2(=O)=O)N1CCN(c2ccccn2)CC1,inactive,–
COc1cc(OC)c2ccc(=O)oc2c1C(CCN1CCN(c2ccccc2)CC1)c1ccc2c(c1)OCO2 (stereo not given),17.8 µM (active),–
CCc1nc2ccc(C(=O)N3CCN(c4cc(Cl)ccc4C)CC3)cc2nc1CC,inactive,–
Cc1nc(NC(=O)CN(C)S(=O)(=O)c2ccc(Cl)cc2)sc1C,inactive,–
O=C(NCC(c1ccc2c(c1)OCO2)N1CCN(c2ccccc2)CC1)C(=O)Nc1ccccc1F (stereo not given),inactive,–
Cc1ccc(OCCSc2nc3ccc(NC(=O)COc4ccc(C)cc4)cc3s2)cc1,inactive,–
CCS(=O)(=O)N1CCc2cc(C(=O)NCc3ccc(C)cc3)ccc21,inactive,–
CCCCNC(=O)C1CCC(CNS(=O)(=O)c2ccc(NC(C)=O)cc2)CC1 (stereo not given),inactive,–
Cc1ccc(CSc2nc3ccsc3c(=O)n2CCC(C)C)cc1,inactive,–
COC1=CC(=O)OC(c2ccc(OC)cc2)C1 (stereo not given),inactive,–
COc1ccc(CN2CCC(=O)c3ccccc3S2(=O)=O)cc1,inactive,–
COc1ccc(C2C(=O)N(C3CCCCC3)CC(=O)N2Cc2ccccc2Cl)cc1OC (stereo not given),inactive,–
CCn1c(SCC(=O)NC2=NCCS2)nnc1C(C)NC(=O)c1ccccc1F (stereo not given),inactive,–
COc1ccc(OC)c2sc(N3CCN(C(=O)C4COc5ccccc5O4)CC3)nc12 (stereo not given),inactive,–
CCOC(=O)c1cc2c(=O)n3ccccc3nc2n(CCCOC)c1=NC(=O)C(C)Oc1ccccc1 (stereo not given),inactive,–
OC(COCc1ccco1)CN1CCN(c2ccccc2)CC1 (stereo not given),2.51 µM (active),–
Cc1ccc(C)c(S(=O)(=O)c2nnn3c2nc(N2CCOCC2)c2sccc23)c1,inactive,–
Cc1cccc(C(=O)Nc2ccc(S(=O)(=O)N3CCCCC3c3cccnc3)cc2)c1 (stereo not given),inactive,–
C/C(=N\Nc1ccc(Cl)nn1)c1ccccc1O,inactive,–
CCOc1ccccc1/C=N/NC(=O)CNC(=O)COc1ccccc1,inactive,–
CCc1ccc(S(=O)(=O)c2nnn3c2nc(NCc2ccccc2OC)c2cc(Cl)ccc23)cc1,inactive,–
Clc1ccc(CSc2nncn3c2cc2occc23)cc1,39.8 µM (active),–

SMILES,Potency,"activity change, negative = inhibition"
COc1ccc(NC(=O)Cn2c(=O)n(CCC(C)C)c(=O)c3cccnc32)cc1Cl,inactive,–
CCc1nnc(SCC(=O)Nc2cc(OC)ccc2OC)nc1CC,inactive,–
CN1CCN(/N=C/c2ccc(C#N)cc2)CC1,inactive,–
CC(O)CNCCOc1cccc(Oc2ccccc2)c1 (stereo not given),3.55 µM (active),–
Cn1c(=O)c2c(nc(SCC(=O)Nc3ccc(F)cc3)n2Cc2ccc(Cl)cc2)n(C)c1=O,inactive,–
O=C(Nc1ccccc1)O/N=C1\CCCCC1c1ccc([N+](=O)[O-])cc1[N+](=O)[O-] (stereo not given),inactive,–
CCOC(=O)c1c(S(=O)(=O)N2CCCC(C(=O)NCc3cccc(C)c3)C2)c(C)n(C)c1C (stereo not given),inactive,–
O=C(Nc1ncccc1O)c1ccc(C(=O)c2ccccc2)cc1,inactive,–
CCCCc1ccc(NC(=O)NCc2cccnc2)cc1,inactive,–
Cc1cccc(NC(=O)N2CCN(C)c3ncccc32)c1C,inactive,–
COc1ccc(S(=O)(=O)Nc2ccc3cn[nH]c3c2)cc1[N+](=O)[O-],inactive,–
Fc1ccc(CSc2nc(NCc3ccccc3)c3ccccc3n2)cc1,inactive,–
Cc1n[nH]c(=S)n1/N=C/c1ccc(Br)o1,7.94 µM (active),–
COc1cc(/C=N/NC(=S)Nc2cccnc2)cc(OC)c1O,inactive,–
CCCCn1c(CNC(=O)C23CC4CC(CC(C4)C2)C3)nnc1SCC(=O)Nc1ccc(C)cc1,inactive,–
Cc1ccccc1C(=O)Nc1sc2c(c1C(=O)N1CCC(C)CC1)CCCC2,inactive,–
CCc1ccc(NS(=O)(=O)c2ccc3[nH]cc(C(=O)NCCc4cccc(C)c4)c(=O)c3c2)cc1,inactive,–
CC(C)n1cnc2c(NCc3ccccc3)cc(OCC3CCN(C)CC3)cc21,39.8 µM (active),–
CCc1ccc(NC(=O)CN2C(=O)C(c3ccccc3)=NC23CCCCCC3)cc1,inactive,–
CCc1ccc(NC(=O)c2sc3nc4c(cc3c2N)CN(CC)CC4)cc1,56.2 µM (active),–
Cn1c(=O)cc(OCC(=O)N2CCN(c3ccccc3)CC2)c2ccccc21,inactive,–
Nc1scc[n+]1Cc1cccc2cccnc12,inactive,–
COC(=O)c1nc(NC(=O)c2ccccc2)n[nH]1,inactive,–
CCOC(=O)C1Nc2ccc(C(F)(F)F)cc2C2C=CCC12 (stereo not given),50.1 µM (active),–
Cc1ccc(CN2CCC(CNC(=O)c3cnn(-c4ccccc4Cl)c3C3CCN(C(=O)OC(C)(C)C)CC3)CC2)cc1,inactive,–

SMILES,Potency,"activity change, negative = inhibition"
COc1ccc(CN2CCCC(N3CCc4ccccc4C3)C2)c(O)c1 (stereo not given),inactive,–
COc1ccccc1CNC(=O)Cn1nc(C)c2nn(-c3ccc(Cl)cc3)c(C)c2c1=O,inactive,–
COc1cc(C2CC(=O)Oc3cc(OC)c(OC)c(OC)c32)cc(OC)c1OC (stereo not given),inactive,–
CC(=O)c1ccc(N2CCN(c3nc4c(S(=O)(=O)c5ccccc5)nnn4c4ccc(Cl)cc34)CC2)cc1,inactive,–
Cc1ccc2onc(CC(=O)N3CCN(c4ccc(Cl)cc4)CC3)c2c1,inactive,–
O=[N+]([O-])c1ccc(S(=O)(=O)N2CCN(c3nc(-c4ccccc4)nc4ccccc34)CC2)cc1,inactive,–
CCCCN(CC)CCCNC(=O)c1nn(C)c2c1CSc1ccccc1-2,inactive,–
CCCN1CCN(CCCNC(=O)c2ccc3nc(Cc4ccccc4)oc3c2)CC1,inactive,–
O=C(CNC(=O)c1ccccc1)OC(C(=O)Nc1cc([N+](=O)[O-])ccc1F)c1ccccc1 (stereo not given),inactive,–
CN1CCN(CC(O)COCc2ccc3c(c2)OCO3)CC1 (stereo not given),inactive,–
Cc1ccccc1NC(=O)CCOc1ccccc1,inactive,–
CCCn1c2ccccc2c2cnn(CC(=O)N3CCCC(C(=O)OCC)C3)c(=O)c21 (stereo not given),79.4 µM (active),–
Cc1cc(C)n(-c2nnc(N3CCN(c4ccccc4)CC3)nn2)n1,50.1 µM (active),–
CNc1ccc(-c2nc(-c3ccccc3C)no2)cc1[N+](=O)[O-],inactive,–
COc1ccc(NC(=O)NCc2ccc3c(c2)OCO3)c(OC)c1,inactive,–
CC1Cc2cc(/C(O)=C3\C(=O)C(=O)N(CCN4CCOCC4)C3c3ccccc3F)ccc2O1 (stereo not given),39.8 µM (active),–
COc1cc(NC(=O)COC(=O)c2ccc([N+](=O)[O-])s2)cc(OC)c1OC,inactive,–
O=C(NC1CC(=O)N(c2ccc(F)cc2)C1)c1ccc(S(=O)(=O)N2CCCC2)cc1 (stereo not given),inactive,–
CNC(=S)Nc1ccc([N+](=O)[O-])cc1,inactive,–
Cc1ccc(/C=C/C(=O)Nc2cc(S(=O)(=O)N3CCCCCC3)ccc2OCC(F)(F)F)o1,inactive,–
CCC1(C)Cc2c(sc3[nH]c(=S)n(Cc4ccccc4)c(=O)c23)CO1 (stereo not given),inactive,–
COC(=O)C1=C(C)N(C(C)c2ccccc2)C(=O)/C1=C\c1ccco1 (stereo not given),25.1 µM (active),–
Cc1cccc(NS(=O)(=O)c2ccc(C)c(C(=O)NCC(c3ccccc3)N(C)C)c2)c1 (stereo not given),inactive,–
Cc1cc(OCCN2CCCC2)cc(C(C)C)c1,5.01 µM (active),–
Cc1cc(C)cc(NS(=O)(=O)c2ccc3[nH]cc(C(=O)N4CCCCC4)c(=O)c3c2)c1,inactive,–

SMILES,Potency,"activity change, negative = inhibition"
CCOC(=O)C(Sc1ncc(C#N)c(N)n1)C(C)C (stereo not given),44.7 µM (active),–
COc1ccc(OC)c(NC(=O)CN(C)CCOc2ccc(Br)cc2)c1,inactive,–
COc1ccccc1CNC(=O)CCCn1c(=O)c2ccccc2n(CC(=O)Nc2ccc(C)cc2Cl)c1=O,inactive,–
CCNCCC(=O)N1c2ccccc2Sc2ccc(NC(=O)OCC)cc21,inactive,–
O=C(c1ccc(F)cc1)N1CCC(n2nnc3ccccc32)CC1,inactive,–
O=C(NCc1ccc2c(c1)OCO2)C12CC3CC(CC(C3)C1)C2,inactive,–
Oc1oc(-c2ccccc2Br)nc1/C=N/c1ccccn1,inactive,–
CC(C)c1ccc(NC(=O)CN(C)S(=O)(=O)c2ccc3c(c2)c(=O)n(C)c(=O)n3C)cc1,inactive,–
COc1ccc(Cl)cc1N(C)C(=O)c1cc2c(=O)oc3ccc(C)cc3c2s1,inactive,–
CC(OC(=O)c1cc2ccccc2o1)C(=O)Nc1ccc(N2CCOCC2)cc1 (stereo not given),inactive,–
Cc1cccc2c(=O)cc(CSc3ccccc3NC(=O)C(C)C)[nH]c12,inactive,–
CC(C)(C)c1ccc(OCC(=O)N2CCC(c3nc4ccccc4s3)CC2)cc1,inactive,–
CC1(C)CCc2cc(S(=O)(=O)N3CCN(c4nc(-c5cccs5)nc5ccccc45)CC3)ccc2O1,inactive,–
CN(C)/C=C/C(=O)c1ccccc1F,inactive,–
Cc1ccc(CCNC(=O)c2ccc3c(c2)N(Cc2cc(C)ccc2C)C(=O)c2ccccc2S3=O)cc1 (stereo not given),inactive,–
CCN1CCN(C(C(=O)NC2CCCC2)c2cc3c(cc2[N+](=O)[O-])OCO3)CC1 (stereo not given),inactive,–
CC(=O)c1sc(N/N=C/c2ccc(C(C)C)cc2)nc1C,inactive,–
CCOc1ccc(NC(=O)CCC(=O)N2CC(C)Oc3ccc(C)cc32)cc1 (stereo not given),inactive,–
Cc1cc(NC(=O)CSc2ncc(C(=O)Nc3ccc(Cl)cc3)c(=O)n2C)no1,inactive,–
CC(C)(C)c1ccc(C(=O)CSc2ncn[nH]2)cc1,20 µM (active),–
COc1ccccc1C(=O)N/C(=C/c1ccco1)C(=O)Nc1ccc(C(=O)O)cc1,25.1 µM (active),–
Cc1ccc(C)c(NC(=O)C2CC(=O)N(C(C)C)C2)c1 (stereo not given),–,-10.2% [at 57.1 µM] (inactive)
CCN(CC)CCOc1ccc2c(c1)C(=NNC(=O)c1ccccn1)c1cc(OCCN(CC)CC)ccc1-2,25.1 µM (active),–
O=C(CCn1c(=O)c2sccc2n(Cc2ccc(F)cc2)c1=O)NCc1ccc2c(c1)OCO2,inactive,–
O=C(c1cc(-c2ccc(F)cc2)on1)N1CCN(c2ccc(F)cc2)CC1,inactive and 28.2 µM (active),–
